Assay [1] in a line: qHTS assay for small molecule agonists of the p53 signaling pathway (AID 651631; calls by dose curve; also: nearly all actives have a fitted effect of over 15% in size; also: potency is read from the fitted curve at half-maximal effect). The essentials: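 HCT-116 cells carrying a beta-lactamase reporter under p53 response elements were dosed with compound for 16 h at 37 °C. LiveBLAzer B/G FRET substrate was then added for 2 h at room temperature, and fluorescence intensity was read to detect pathway agonism.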
In general terms: qHTS replaces the single test concentration by a dilution series.

Assay [2] is described as follows: qHTS assay for small molecules that induce genotoxicity in human embryonic kidney cells expressing luciferase-tagged ATAD5 (AID 651632). Also: nearly all actives have a fitted effect of over 15% in size. Also: potency is read from the fitted curve at half-maximal effect. The essentials:
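A rise in luciferase signal from ATAD5-tagged HEK293T cells marks genetic stress. Cells were exposed to compounds for 16 hr at 37C, 5% CO2, then luciferase was quantified after a 30 min room-temperature incubation with Amplite.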

A short description of assay [3]: qHTS assay for small molecule agonists of the p53 signaling pathway - cell viability (AID 651633; calls by dose curve; also: nearly all actives have a fitted effect of over 30% in size; also: potency is read from the fitted curve at half-maximal effect). The essentials: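 Viability counter-read: CellTiter-Glo luminescence (30 min, room temperature) in the same p53RE-bla plates. These plates had been exposed to compounds for 16 h at 37 C.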
Assay [4] is described as follows: qHTS assay for small molecules that induce genotoxicity in human embryonic kidney cells expressing luciferase-tagged ATAD5 - cell viability (AID 651634; calls by dose curve; also: nearly all actives have a fitted effect of over 25% in size; also: potency is read from the fitted curve at half-maximal effect). The essentials:
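Cytotoxicity counter-readout: after 15.5 hr compound treatment at 37C, live-cell protease activity in ATAD5-luciferase HEK293T cells measured by CellTiter-Fluor fluorescence, 30 min development at 37C.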

Assay [5] can be described thus: qHTS assay for small molecule disruptors of the mitochondrial membrane potential - cell viability (AID 720634; calls by dose curve; also: nearly all actives have a fitted effect of over 20% in size; also: potency is read from the fitted curve at half-maximal effect). Put shortly: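 Cytotoxicity was quantified from ATP content by CellTiter-Glo luminescence in the same wells as the MMP dye read-out. HepG2 (2,000 cells/well) were plated overnight and exposed to compounds for 1 hr at 37 C.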
A short description of assay [6]: qHTS assay for small molecule disruptors of the mitochondrial membrane potential (AID 720635). Also: potency is read from the fitted curve at half-maximal effect. The essentials:
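Mitochondrial membrane potential tracked with Mito-MPS dye, red aggregates (ex 540/em 590 nm) against green monomers (ex 490/em 535 nm). Compound treatment 1 hr at 37C, dye 30 min in HepG2.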

Assay [7] is described as follows: qHTS assay to test for compound auto fluorescence at 590 nm (red) in HepG2 cells (AID 720674). Also: potency is read from the fitted curve at half-maximal effect. Put shortly: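 Red autofluorescence (Ex/Em 540/590 nm, Rose Bengal sodium equivalents) was measured in HepG2 cells, 2,000 per well in MEM plus 10% FBS, plated overnight at 37 C. Readings were taken 1 hr after adding 23 nL compound or DMSO, at 37 C and 5% CO2.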
Assay [8] is described as follows: qHTS assay to test for compound auto fluorescence at 535 nm (green) in HepG2 cells (AID 720675).
The nature of assay [9]: qHTS assay to test for compound auto fluorescence at 460 nm (blue) in HEK293 cells (AID 720678). Also: potency is read from the fitted curve at half-maximal effect. Put shortly:
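HEK293, 2,000 cells/well, 10% dialyzed FBS; attach 4-5 hr 37C; pin compound or DMSO; o/n 37C/5% CO2; fluorescence 405/460 nm; triamterene-equivalent units.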

The nature of assay [10]: qHTS assay to test for compound auto fluorescence at 590 nm (red) in HEK293 cells (AID 720679). Also: potency is read from the fitted curve at half-maximal effect. The essentials:
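Intensity at 540nm excitation and 590nm emission is reported as Rose Bengal sodium-equivalent autofluorescence. Measurements followed overnight exposure (37C, 5% CO2) of HEK293 cells, 2,000 per well, to 23 nL compound.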

Molecules are shown by their SMILES. Values joined by “and” are separate entries in the source; they are usually repeats but may differ in a detail not shown here. Identical values can stand only once. Unmarked numbers belong to inactive results. Records with an inconclusive call do not appear. Active and inactive are the calls of the source. Unless noted, calls follow the shape of the dose curve; as a rule, active = well fitted curve in the direction sought with a large enough effect in the repeat runs; inconclusive = weak or mixed curves; inactive = no such curve, though single readings can be large; an effect the other way counts as inactive or inconclusive.
% is scaled to controls: 0 for no effect and ±100 for the full control effect; tags tell the direction and shape of the fitted curve or compound fluorescence and quenching.

In the case of `CCC(CC)C(C)CCOC(C)=O` (stereo not given), the Potency result in assay [1], in assay [2], in [3], in assay [4], in assay [5] and in assay [6] was “inactive” throughout. The Potency result in [7], in assay [8], in [9] and in assay [10] was “inactive” each time.
As to `OC[C@H]1O[C@H](O[C@H]2O[C@H](CO)[C@@H](O)[C@H](O)[C@H]2O)[C@H](O)[C@@H](O)[C@@H]1O`, the Potency entry in [1], in assay [2], in [3], in assay [4], in assay [5] and in [6] was “inactive” in each case. For the same compound, the Potency entry in assay [7] and in assay [9] was “inactive” throughout.
For the compound `OC[C@@H](O)[C@@H](O)CO`, the Potency entry in assay [1], in assay [2], in assay [3], in assay [4], in assay [5] and in assay [6] was “inactive” throughout. For the same compound, the Potency entry in [7], in assay [8], in assay [9] and in assay [10] was “inactive” each time.
With `COC(=O)Nc1nc2ccc(C(=O)c3ccccc3)cc2[nH]1`, the values for the Potency in [1], in [2] and in assay [6] were 0.16 µM (active), 3.2 µM (active) and 2.27 µM (active), respectively. Moreover, the Potency result in [3], in assay [4] and in assay [5] was “inactive” throughout. Besides, in assay [7], the fluorescence, relative to Rose Bengal is -0.678% [at 18.6 µM]. Further, in assay [9], the fluorescence, % of triamterene is 0.0612% [at 18.6 µM].
On to `O=C(O)CCN(C1(C(=O)NO)CCCC1)S(=O)(=O)c1ccc(Oc2ccc(F)cc2)cc1`, for which the Potency result in assay [1], in assay [2], in [3], in assay [4], in [5] and in assay [7] was “inactive” each time. For the same compound, the Potency result in [8], in assay [9] and in [10] was “inactive” throughout.
Consider `O=c1[nH]c(=O)n([C@H]2C[C@H](O)[C@@H](CO)O2)cc1F`, for which the Potency in [1] was 0.944 µM (active); in assay [3], 0.211 µM (active). In addition, the Potency result in [2], in assay [4], in [5], in [6], in assay [7] and in assay [8] was “inactive” each time. The Potency entry in assay [9] and in assay [10] was “inactive” throughout.
In the case of `C[Si](Cl)(c1ccccc1)c1ccccc1`, the Potency result in assay [1], in [2], in assay [3], in assay [4], in assay [5] and in assay [7] was “inactive” in each case. Further, the Potency entry in assay [9] and in [10] was “inactive” each time. Also, in assay [6], the Potency was 26.6 µM (active).
Turning to `Nc1nc2c(ncn2COCCO)c(=O)[nH]1`, the Potency result in assay [1], in [2], in assay [3], in [4], in assay [5] and in [6] was “inactive” each time. Moreover, the fluorescence, relative to Rose Bengal in [7] is 2e-05% [at 18.6 µM]. Further, the fluorescence, % of fluorescein control in [8] was 0.0011% [at 18.6 µM]. For the same compound, in assay [9], the fluorescence, % of triamterene is -0.0369% [at 18.6 µM]. Besides, the fluorescence, % of fluorescent control in assay [10] is -0.073% [at 18.6 µM].
Consider `O=C(Oc1ccccc1)Oc1ccccc1`, for which the Potency result in assay [1], in assay [2], in [3], in assay [4], in assay [5] and in assay [6] was “inactive” each time. The Potency result in assay [7], in [8], in assay [9] and in assay [10] was “inactive” in each case.
For the compound `CC/C=C\CCCCCO`, the Potency entry in assay [1], in assay [2], in assay [3], in assay [4], in [5] and in [6] was “inactive” in each case. For the same compound, the Potency entry in assay [7], in assay [9] and in assay [10] was “inactive” in each case.
For the compound `O=C(O)c1cc(=O)c2ccccc2o1`, the Potency result in [1], in [2], in assay [3], in assay [4], in assay [5] and in [6] was “inactive” each time. For the same compound, the Potency result in assay [7], in assay [9] and in assay [10] was “inactive” each time.
For the compound `CCCCCCCCCCCCCC[N+](C)(C)C`, the Potency in [1] was 21.1 µM (active); in assay [3], 26.6 µM (active); in assay [6], 17.6 µM (active) and 13.2 µM (active) and 6.85 µM (active). In addition, the Potency entry in assay [2], in assay [4], in assay [5], in assay [7], in assay [8] and in assay [9] was “inactive” throughout. Further, in [10], the Potency result is “inactive”.
Consider `CC(C)CCOC(=O)/C=C/c1ccccc1`, for which the Potency entry in assay [1], in assay [2], in assay [3], in assay [4], in assay [5] and in [6] was “inactive” in each case. Moreover, the Potency entry in assay [7], in assay [9] and in assay [10] was “inactive” in each case.
For `CCCCOC(=O)CO`, the Potency result in assay [1], in assay [2], in assay [3], in assay [4], in assay [5] and in assay [6] was “inactive” in each case. The Potency entry in assay [7], in assay [8], in [9] and in assay [10] was “inactive” in each case.
Take `CCN(CC)c1ccc2c(-c3ccc(S(=O)(=O)O)cc3S(=O)(=O)[O-])c3ccc(=[N+](CC)CC)cc-3oc2c1`: the Potency result in [1], in assay [2] and in assay [9] was “inactive” each time. The Potency in assay [3] was 9.99 µM (active); in assay [4] it was 25.1 µM (active); in assay [5], 70.7 µM (active); in [7], 0.398 µM (active); in assay [10], 0.501 µM [fluorescent] (active).
For the compound `OC1CCC(C2CCCCC2)CC1` (stereo not given), the Potency entry in assay [1], in [2], in assay [3], in assay [4], in assay [7] and in assay [8] was “inactive” throughout. The Potency entry in [9] and in assay [10] was “inactive” each time.
For the compound `CC1=Nc2ccccc2C1(C)C`, the Potency result in [1], in assay [2], in assay [3], in assay [4], in assay [6] and in assay [8] was “inactive” each time. Moreover, the Potency entry in assay [9] and in assay [10] was “inactive” each time.
Regarding `O=S(=O)(O)c1ccccc1/C=C/c1ccc(-c2ccc(/C=C/c3ccccc3S(=O)(=O)O)cc2)cc1`, the Potency in assay [1] was 17.5 µM (active); in assay [9] it was 5.01 µM [fluorescent] (active). The Potency result in assay [2], in [3], in [4], in assay [5], in assay [8] and in [10] was “inactive” throughout.
Turning to `O=S(=O)(O)c1ccc(Nc2nc(Nc3ccc(/C=C/c4ccc(Nc5nc(Nc6ccc(S(=O)(=O)O)cc6)nc(N(CCO)CCO)n5)cc4S(=O)(=O)O)c(S(=O)(=O)O)c3)nc(N(CCO)CCO)n2)cc1`, the Potency is 41.3 µM (active) in assay [1] and 31.6 µM [fluorescent] (active) in assay [9]. For the same compound, the Potency entry in assay [2], in assay [3], in assay [4], in assay [5], in [7] and in assay [8] was “inactive” each time. For the same compound, the Potency result in assay [10] was “inactive”.
With `FC(F)(F)c1cccc(Cl)c1`, the Potency result in assay [1], in assay [2], in assay [3], in assay [4], in assay [7] and in assay [8] was “inactive” each time. In addition, the Potency result in assay [9] and in assay [10] was “inactive” in each case.
On to `C1CCC(SSC2CCCCC2)CC1`, for which the Potency result in assay [1], in assay [2], in assay [3], in assay [4], in [5] and in assay [7] was “inactive” each time. Besides, the Potency result in assay [8], in assay [9] and in assay [10] was “inactive” throughout.
On to `CN(C)Cc1cc(C(C)(C)C)c(O)c(C(C)(C)C)c1`, for which the Potency result in assay [1], in [2], in assay [3], in assay [4], in [5] and in [7] was “inactive” throughout. Further, the Potency result in [8], in assay [9] and in assay [10] was “inactive” throughout.
As for `COc1ccc(NC(=O)CC(C)=O)cc1`, the Potency result in assay [1], in [2], in assay [3], in [4], in assay [5] and in assay [7] was “inactive” throughout. For the same compound, the Potency entry in assay [8], in [9] and in assay [10] was “inactive” in each case.
Regarding `CCN(CCN)c1cccc(C)c1`, the Potency result in assay [1], in assay [2], in assay [3], in assay [4], in assay [5] and in [7] was “inactive” throughout. Moreover, the Potency entry in [9] and in assay [10] was “inactive” each time.

For the origin of these results see PubChem BioAssay (Tox21).
